SMILES strings stand for the structures.

Results on 36 compounds are retold here after PubChem BioAssay.

The target in this experiment is Torsin-1A (Homo sapiens) (UniProt O14656). The experiment in a line: torsin A binders from cell lysate, primary screen, small-molecule microarray, wild-type, 635/667 nm (AID 1149). The following applies: COS7 hTOR1A-WT lysate, 635 nm fluorescence, higher = more signal.
Sequence of Torsin-1A (Homo sapiens) (O14656 whole entry, looked up): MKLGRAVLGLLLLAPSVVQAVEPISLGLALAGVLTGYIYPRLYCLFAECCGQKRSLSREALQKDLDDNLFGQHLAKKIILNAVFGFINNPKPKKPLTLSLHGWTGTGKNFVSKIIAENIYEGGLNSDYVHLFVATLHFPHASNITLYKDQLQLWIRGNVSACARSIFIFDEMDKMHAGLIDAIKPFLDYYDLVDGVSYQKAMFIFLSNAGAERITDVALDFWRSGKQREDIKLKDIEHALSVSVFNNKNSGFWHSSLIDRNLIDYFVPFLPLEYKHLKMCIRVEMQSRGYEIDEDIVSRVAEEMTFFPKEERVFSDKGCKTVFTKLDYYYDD
Turning to `C=CCC(OC(C)=O)[C@@H]1[C@@H](N(Cc2cc3ccccc3o2)C(=O)c2ccc(C)cc2)c2cc(OCCCO)ccc2N1C(=O)c1ccc2ccccc2c1` (stereo partly specified), the composite z-score was -0.353. Next, `COc1c(C)cc(-c2cc3c(c(-c4ccc(Oc5ccccc5)cc4)n2)[Si](C(C)C)(C(C)C)OC3)cc1C`: -0.238.

`COc1ccc([Si](C)(C)[C@@H]2[C@@H](CC(=O)N3CCC[C@H]3CO)O[C@]3(C(=O)N(C)c4c(Br)cc(C)cc43)[C@H]2C)cc1`: the composite z-score stood at 0.178. Compound `CCC(CC)C(O)C1C=CC2C(=O)N(c3ccccc3)C(=O)C2N1Nc1ccc(C#N)cc1` (stereo unspecified) registered a composite z-score of 0.223. Regarding `C=CCC(OC(C)=O)[C@@H]1[C@@H](N(Cc2ccc(-c3ccccc3)cc2)C(=O)Cc2ccc(F)cc2)c2cc(OCCCO)ccc2N1C(=O)c1ccc2ccccc2n1` (stereo partly specified), the composite z-score was 0.226. In the case of `C=C[C@@H](COC(C)=O)N(Cc1ccccc1[N+](=O)[O-])S(=O)(=O)c1ccc(Br)cc1`, the composite z-score was determined as 0.55.

In turn, `COCCOC(=O)N1C(=O)[C@@]2(c3cc(C#CC4=CCCCC4)ccc31)[C@H](C(=O)NC[C@H](O)c1ccccc1)[C@H]1C(=O)O[C@H](c3ccccc3)[C@H](c3ccccc3)N1[C@@H]2c1ccc(O)cc1` came in with a composite z-score of 0.838. Under `[N-]=[N+]=Nc1ccccc1[C@@H]1OC(c2ccc(OCCCO)cc2)=N[C@]1(CCS(=O)(=O)c1ccccc1)C(=O)N1CCOCC1` stands 0.46.

Consider `Cc1ccc(S[C@]2(C(=O)NCC(C)C)CC(=O)N(Cc3ccccc3Cl)[C@@H]2c2ccc(CO)cc2)cc1`, for which the composite z-score is -0.326.

`CC(C)C(=C=CC[C@@H](O)c1ccccc1OCCO)C[C@@H](O)c1ccccn1` had a composite z-score of 0.276. Next, `O=C1O[C@H](c2ccccc2)[C@H](c2ccccc2)N2[C@H]1[C@@H](C(=O)NC[C@H](O)c1ccccc1)[C@]1(C(=O)Nc3ccc(C#CCCO)cc31)[C@H]2c1ccc(O)cc1`: -0.596; `COCCOC(=O)N1C(=O)[C@@]2(c3cc(C#CCNC(N)=O)ccc31)[C@H](c1ccccc1OCCO)N1[C@H](c3ccccc3)[C@H](c3ccccc3)OC(=O)[C@H]1[C@@H]2C(N)=O`: 0.198. In the case of `O=C1C2C=CC(C(O)c3cccs3)N(Nc3ccccc3F)C2C(=O)N1c1ccccc1` (stereo unspecified), the composite z-score was found to be 0.0473. In turn, `COCCOC(=O)N1C(=O)[C@@]2(c3cc(C#Cc4ccc(OC)cc4)ccc31)[C@H](C(=O)N1CCN(c3ncccn3)CC1)[C@H]1C(=O)O[C@H](c3ccccc3)[C@H](c3ccccc3)N1[C@@H]2c1ccc(O)cc1` returned a composite z-score of 0.561.

`COC(=O)c1ccc(C23CC2(C(NP(=O)(c2ccccc2)c2ccccc2)c2ccccc2)C3)cc1` (stereo unspecified): the composite z-score was determined as 0.862. Next, `CS(=O)(=O)CCOC(=O)C1=CC(CCCO)=CC(c2cccs2)N(Cc2cc3c(cc2Br)OCO3)C=C1C(=O)OCCS(C)(=O)=O` (stereo unspecified): 1.3; `CC(C)c1ccc(NN2C(C(O)c3ccc(N(C)C)cc3)C=CC3C(=O)N(c4ccccc4)C(=O)C32)cc1` (stereo unspecified): 0.074; `COCCOC(=O)N1C(=O)[C@@]2(c3cc(C#CCC(C(=O)OC)C(=O)OC)ccc31)[C@H](c1ccc(O)cc1)N1[C@H](c3ccccc3)[C@H](c3ccccc3)OC(=O)[C@H]1[C@@H]2C(N)=O`: 1.61.

`COc1ccc([Si](C)(C)[C@@H]2[C@@H](CCn3cc([C@H](O)c4ccccc4)nn3)O[C@]3(C(=O)N(Cc4ccc(N5C(=O)c6cccc7cccc5c67)cc4)c4ccccc43)[C@H]2C)cc1` registered a composite z-score of -0.0204. Next, `CCOC(=O)C1=CC[C@@H](c2ccccc2)N(S(=O)(=O)c2ccc(C)cc2)[C@H]1C(=O)OCC`: 0.59; `CCCCCN1CC=CC23O[C@@H]4/C=C\CCCOC(=O)C4[C@H]2C(=O)N(CCCCCCO)[C@@H]3C1=O` (stereo partly specified): 0.61. As to `COCCOC(=O)N1C(=O)[C@@]2(c3ccccc31)[C@H](C(=O)NC[C@H](O)c1ccccc1)[C@H]1C(=O)O[C@H](c3ccccc3)[C@H](c3ccccc3)N1[C@@H]2c1ccc(OCCO)cc1`, the composite z-score was 0.646. Under `CC(=O)Nc1cc(Br)ccc1C(=O)O` stands 1.46; under `CN(C)C(=O)[C@@]1(CCC(=O)OC(C)(C)C)N=C(c2ccc(OCCCO)cc2)O[C@H]1c1ccccc1`, 0.635; under `C=CCOC(=O)[C@@H]1[C@H]2C(=O)O[C@H](c3ccccc3)[C@H](c3ccccc3)N2[C@H](c2ccc(OCCOC(=O)[C@@H]3C[C@@H]4C(=O)N[C@@H](Cc5ccccc5)C(=O)N4[C@@H]3c3cccc(OCCO)c3)cc2)[C@@]12C(=O)Nc1ccc(I)cc12`, 1.3. In the case of `COc1cc2c(cc1O)C(C)N(Cc1cccc(OC(F)(F)F)c1)CC2` (stereo unspecified), the composite z-score was 1.7. The compound `CC(C)CNC(=O)[C@@]1(c2ccc([N+](=O)[O-])cc2)CC(=O)N(CC23CC4CC(CC(C4)C2)C3)[C@@H]1c1ccc(CO)cc1` displayed a composite z-score of 1.16. Under `COc1ccc([Si](C)(C)[C@@H]2[C@@H](CC(=O)N(CCO)Cc3ccccc3)O[C@]3(C(=O)N(C)c4ccccc43)[C@H]2C)cc1` stands 0.089; under `CC(C)N1C(=O)C[C@@](C(=O)NCc2ccccc2)(c2ccc([N+](=O)[O-])cc2)[C@H]1c1ccc(CO)cc1`, 1.35.

Consider `O=C1C2C=CC(C(O)c3ccc(B(O)O)cc3)N(Nc3ccccc3)C2C(=O)N1c1ccccc1` (stereo unspecified), for which the composite z-score is -0.138.

`O=C(CCN1CCOCC1)c1cccc(O)c1` gave a composite z-score of 2.59. `C=CC[C@]1(C(=O)N2CCOCC2)N=C(c2ccc(OCCCO)cc2)O[C@H]1c1ccccc1` yielded a composite z-score of -0.267. Next, `C=CC(=C)C1=CCO[C@@H]1[C@H]1CCCN1S(=O)(=O)c1ccccc1[N+](=O)[O-]`: 0.343; `COc1ccc(C#Cc2ccc3c(c2)[C@]2(C(=O)N3)[C@H](c3ccc(O)cc3)N3[C@H](c4ccccc4)[C@H](c4ccccc4)OC(=O)[C@H]3[C@@H]2C(=O)NC[C@H](O)c2ccccc2)cc1`: 0.215; `CN1C=C(C(=O)OCCS(C)(=O)=O)C(C(=O)OCCS(C)(=O)=O)=CC(CCCO)=CC1C1CC1` (stereo unspecified): -0.0089. For the compound `C=CC[C@@]1(C(=O)NCC(O)CO)N=C(c2ccc(OCCCO)cc2)O[C@@H]1c1ccccc1N=[N+]=[N-]` (stereo partly specified), the composite z-score is 1.4.
